The source of these data is PubChem BioAssay (NCATS).

Structures are written as SMILES. Inconclusive results are not listed. Calls of active or inactive are those of the source. Calls come from the whole dose curve; as a rule, active = well fitted curve in the direction sought with a large enough effect; inconclusive = small, poorly fitted or top-dose-only effect, or another doubt; inactive = no such curve, though single readings can be large; an effect the other way counts as inactive or inconclusive.

Assay [1] can be described thus: qHTS of pediatric cancer cell lines to identify multiple opportunities for drug repurposing: Primary screen for NB-EBc1 cells (AID 1347095). Note: potency is the fitted concentration of half-maximal effect. Put shortly: (§1)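 Readout: CellTiter-Glo luminescence, 48 h treatment. Controls DMSO (neutral) and bortezomib 2.3 µM final (positive). Potency and efficacy taken from primary-screen concentration-response curves.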
A short description of assay [2]: qHTS of pediatric cancer cell lines to identify multiple opportunities for drug repurposing: Primary screen for SK-N-SH cells (AID 1347098). Note: nearly all actives have a fitted effect of over 65% in size. Note: potency is the fitted concentration of half-maximal effect. In outline:
(§2)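 Cells (500-1,000/well) rested 5 h, then received compounds for 48 h; metabolically active cells were measured by CellTiter-Glo luminescence. Final concentrations spanned up to 46 µM (MIPE, 11-point) or 0.59 nM-46 µM (NPC, 8-point) in primary screens, 11-point in follow-ups.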
For orientation: qHTS replaces the single test concentration by a dilution series.

Assay [3] in a line: qHTS of pediatric cancer cell lines to identify multiple opportunities for drug repurposing: Primary screen for NB1643 cells (AID 1347099). Note: nearly all actives have a fitted effect of over 50% in size. Note: potency is the fitted concentration of half-maximal effect. In outline: as §1
Assay [4] can be described thus: qHTS of pediatric cancer cell lines to identify multiple opportunities for drug repurposing: Primary screen for LAN-5 cells (AID 1347100). Note: potency is the fitted concentration of half-maximal effect. Put shortly: (§3)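 Cells (500-1,000/well) in growth media were settled 5 h at 37 degrees C, then given compounds for 48 h. Viability was read as CellTiter-Glo luminescence. Primary runs used MIPE at 11 points (0.78 nM-46 µM) and NPC at 8 points (0.59 nM-46 µM); follow-ups used 11 points.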

Assay [5] is described as follows: qHTS of pediatric cancer cell lines to identify multiple opportunities for drug repurposing: Primary screen for OHS-50 cells (AID 1347103). Note: nearly all actives have a fitted effect of over 40% in size. Note: potency is the fitted concentration of half-maximal effect. In outline: as §2
The nature of assay [6]: qHTS of pediatric cancer cell lines to identify multiple opportunities for drug repurposing: Primary screen for control Hh wild type fibroblast cells (AID 1347106). Note: nearly all actives have a fitted effect of over 55% in size. Note: potency is the fitted concentration of half-maximal effect. In outline:
as §3

The nature of assay [7]: qHTS of pediatric cancer cell lines to identify multiple opportunities for drug repurposing: Primary screen for Rh41 cells (AID 1347108). Note: nearly all actives have a fitted effect of over 70% in size. Note: potency is the fitted concentration of half-maximal effect. Put shortly: as §1
The nature of assay [8]: qHTS of pediatric cancer cell lines to identify multiple opportunities for drug repurposing: Confirmatory screen for NB1643 cells (AID 1347109). Note: nearly all actives have a fitted effect of over 45% in size. Note: potency is the fitted concentration of half-maximal effect. Put shortly: as §3
Assay [9] in a line: qHTS of pediatric cancer cell lines to identify multiple opportunities for drug repurposing: Confirmatory screen for A673 cells (AID 1347110).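 Note: cells exposed to compound for 48 h before the viability read; nearly all actives have a fitted effect of over 65% in size.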 Note: potency is the fitted concentration of half-maximal effect. Put shortly:
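qHTS titration format: primary MIPE 0.78 nM-46 µM (11 pts), NPC 0.59 nM-46 µM; confirmation 11 pts. 48 h, CTG luminescence.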

A short description of assay [10]: qHTS of pediatric cancer cell lines to identify multiple opportunities for drug repurposing: Confirmatory screen for SK-N-MC cells (AID 1347111).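 Note: cells exposed to compound for 48 h before the readout; nearly all actives have a fitted effect of over 70% in size.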 Note: potency is the fitted concentration of half-maximal effect. Put shortly: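 Metabolically active cells were quantified by ATP-dependent luminescence (CellTiter-Glo, 15 min at room temperature) following 48 h treatment. Cells had been plated at 500-1,000 per well and settled for 5 h beforehand.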

The nature of assay [11]: qHTS of pediatric cancer cell lines to identify multiple opportunities for drug repurposing: Confirmatory screen for BT-12 cells (AID 1347112). Note: nearly all actives have a fitted effect of over 55% in size. Note: potency is the fitted concentration of half-maximal effect. Put shortly:
as §3

Assay [12] can be described thus: qHTS of pediatric cancer cell lines to identify multiple opportunities for drug repurposing: Primary screen for Saos-2 cells (AID 1347097). Note: nearly all actives have a fitted effect of over 40% in size. Note: potency is the fitted concentration of half-maximal effect. In outline: as §1
The nature of assay [13]: qHTS of pediatric cancer cell lines to identify multiple opportunities for drug repurposing: Primary screen for BT-12 cells (AID 1347101). Note: nearly all actives have a fitted effect of over 25% in size. Note: potency is the fitted concentration of half-maximal effect. In outline:
as §2

A short description of assay [14]: qHTS of pediatric cancer cell lines to identify multiple opportunities for drug repurposing: Primary screen for Rh18 cells (AID 1347102). Note: nearly all actives have a fitted effect of over 65% in size. Note: potency is the fitted concentration of half-maximal effect. In outline: as §3
Assay [15] in a line: qHTS of pediatric cancer cell lines to identify multiple opportunities for drug repurposing: Primary screen for RD cells (AID 1347104). Note: potency is the fitted concentration of half-maximal effect; nearly all actives have a fitted effect of over 55% in size. Put shortly:
as §1

Assay [16] is described as follows: qHTS of pediatric cancer cell lines to identify multiple opportunities for drug repurposing: Primary screen for Rh30 cells (AID 1347107). Note: nearly all actives have a fitted effect of over 75% in size. Note: potency is the fitted concentration of half-maximal effect. Put shortly: as §3
A short description of assay [17]: qHTS of pediatric cancer cell lines to identify multiple opportunities for drug repurposing: Confirmatory screen for LAN-5 cells (AID 1347113). Note: nearly all actives have a fitted effect of over 65% in size. Note: potency is the fitted concentration of half-maximal effect. In outline:
as §3

Assay [18] is described as follows: qHTS of pediatric cancer cell lines to identify multiple opportunities for drug repurposing: Primary screen for U-2 OS cells (AID 1347096). Note: nearly all actives have a fitted effect of over 50% in size. In outline:
as §3

Assay [19] is described as follows: qHTS of pediatric cancer cell lines to identify multiple opportunities for drug repurposing: Primary screen for MG 63 (6-TG R) cells (AID 1347105). Note: nearly all actives have a fitted effect of over 50% in size. Note: potency is the fitted concentration of half-maximal effect. In outline:
as §1

On to `NS(=O)(=O)OC[C@@H]1C[C@@H](n2ccc3c(N[C@H]4CCc5ccccc54)ncnc32)C[C@H]1O`, for which the Potency is 0.132 µM (active) in assay [1]; 6.62 µM (active) in [3]; 0.833 µM (active) in [4]; 6.62 µM (active) in [6]; 1.87 µM (active) in [7]; 14.7 µM (active) in [9]. The Potency result in assay [2], in [5], in assay [8], in assay [10] and in [11] was “inactive” each time.
With `CN(C)c1ccc2cc(C(=O)N[C@@H](CCCN=C(N)CCl)C(=O)NCc3ccccc3)ccc2c1`, the Potency is 23.5 µM (active) in [1]; 14.8 µM (active) in assay [12]; 21.5 µM (active) in assay [2]; 14.8 µM (active) in [3]; 1.05 µM (active) in assay [4]; 24.3 µM (active) in assay [13]. Further, the Potency in assay [14] was 20.9 µM (active); in [5] it was 4.85 µM (active); in assay [15], 13.2 µM (active); in assay [16], 4.69 µM (active); in assay [7] it was 14.8 µM (active). Also, the Potency result in assay [6] was “inactive”.
Regarding `COc1cc([C@@H]2c3cc4c(cc3[C@H](O)[C@H]3COC(=O)[C@@H]23)OCO4)cc(OC)c1OC`, the Potency in assay [1] was 0.0209 µM (active); in assay [12], 0.118 µM (active); in [4], 0.0833 µM (active); in assay [5] it was 0.172 µM (active); in [9], 0.928 µM (active); in assay [10], 0.585 µM (active). The Potency in [11] and in [17] was 1.04 µM (active) throughout. Moreover, the Potency result in assay [2], in assay [14] and in assay [16] was “inactive” in each case.
Regarding `Cc1cc(C(=O)NOCCO)c(Nc2ccc(I)cc2F)n(C)c1=O`, the Potency result in assay [12], in assay [14], in assay [6], in assay [16] and in assay [7] was “inactive” throughout. Besides, in [2], the Potency was 2.15 µM (active).
As for `CC(=CC(=O)Nc1ccccc1C(=O)O)c1ccc2ccccc2c1`, the Potency entry in assay [18], in assay [4], in assay [13], in assay [14], in assay [19] and in assay [16] was “inactive” throughout.
With `CC(C)n1cnc2c(NCCc3ccc(O)cc3)nc(-c3csc4ccccc34)nc21`, the Potency result in assay [18] and in [6] was “inactive” in each case. Further, the Potency in assay [12] is 14.8 µM (active); in assay [2], 4.29 µM (active); in assay [3], 3.32 µM (active); in assay [15] it was 11.8 µM (active); in [19], 18.7 µM (active); in assay [16], 18.7 µM (active). For the same molecule, in assay [7], the Potency was 11.8 µM (active).
On to `C[C@H](NC(=O)C(C#N)=Cc1cccc(Br)n1)c1ccccc1`, for which the Potency is 7.43 µM (active) in assay [1]; 16.6 µM (active) in [3]; 19.3 µM (active) in assay [5]; 33.2 µM (active) in assay [15]; 23.5 µM (active) in [7]. Further, the Potency entry in assay [6] was “inactive”.
As for `COC(=O)C=CC(=O)OC`, the Potency entry in assay [18], in assay [12], in [13], in [14], in [16] and in assay [9] was “inactive” throughout. The Potency in assay [2] was 15.2 µM (active); in [3], 7.43 µM (active); in assay [19], 0.235 µM (active); in assay [7] it was 23.5 µM (active); in assay [10] it was 3.29 µM (active).
Consider `C=CCNC1=C2C[C@@H](C)C[C@H](OC)[C@@H](O)[C@@H](C)C=C(C)[C@H](OC(N)=O)[C@@H](OC)C=CC=C(C)C(=O)NC(=CC1=O)C2=O`, for which the Potency in assay [1] is 1.48 µM (active); in assay [12] it was 1.66 µM (active); in [2], 2.41 µM (active); in [3], 1.48 µM (active); in assay [4], 2.09 µM (active); in [13] it was 19.3 µM (active). For the same molecule, the Potency was 0.833 µM (active) in assay [14]; 1.22 µM (active) in assay [5]; 0.235 µM (active) in assay [15]; 23.5 µM (active) in assay [19]; 13.2 µM (active) in assay [16]; 3.72 µM (active) in [7]. Moreover, the Potency in [8] is 1.17 µM (active); in assay [9] it was 1.17 µM (active); in assay [10] it was 2.33 µM (active); in assay [17], 4.65 µM (active). The Potency result in assay [11] was “inactive”.
As to `CN(C)CC(=O)N1CCC(c2ccc(NC(=O)c3ncc(C#N)[nH]3)c(C3=CCCCC3)c2)CC1`, the Potency was 23.5 µM (active) in assay [1]; 18.7 µM (active) in assay [12]; 18.7 µM (active) in assay [3]; 16.6 µM (active) in assay [4]; 23.5 µM (active) in assay [14]; 13.7 µM (active) in assay [5]. For the same molecule, the Potency result in assay [6] is “inactive”.
In the case of `CCC(C(=O)O)C1CCC(C)C(C(C)C(O)C(C)C(=O)C(CC)C2OC3(C=CC(O)[C@@]4(CC[C@](C)(C5CC[C@@](O)(CC)C(C)O5)O4)O3)C(C)CC2C)O1` (stereo not given in full), the Potency in assay [1] is 0.296 µM (active); in [12], 9.35 µM (active); in assay [2] it was 12.1 µM (active); in assay [3] it was 1.66 µM (active); in assay [4], 1.05 µM (active); in assay [13], 0.385 µM (active). Moreover, the Potency in assay [14] is 5.9 µM (active); in assay [5] it was 0.432 µM (active); in assay [15] it was 4.18 µM (active); in assay [19] it was 18.7 µM (active); in assay [7], 3.72 µM (active); in assay [8], 1.17 µM (active). Further, the results for the Potency in assay [9], in assay [11] and in assay [17] were 5.85 µM (active), 3.69 µM (active) and 1.17 µM (active), respectively. The Potency result in [16] and in [10] was “inactive” throughout.
As for `O=C(O)c1ccc(Nc2ncc3c(n2)-c2ccc(Cl)cc2C(c2c(F)cccc2F)=NC3)cc1`, the Potency in assay [1] was 0.0662 µM (active); in assay [4] it was 0.0296 µM (active); in assay [15] it was 29.6 µM (active); in assay [19] it was 23.5 µM (active); in assay [16] it was 18.7 µM (active); in [9], 10.4 µM (active). Also, the Potency in assay [10] is 4.14 µM (active). The Potency result in assay [18], in [13], in [6], in assay [11] and in [17] was “inactive” in each case.
On to `N#CC(=Cc1ccc(O)c(O)c1)C(=O)NCc1ccccc1`, for which the Potency in assay [1] was 23.5 µM (active). Further, the Potency entry in assay [18], in assay [14] and in assay [6] was “inactive” in each case.
Consider `N#CC(=C(N)Sc1ccc(N)cc1)c1ccccc1C(F)(F)F`, for which the Potency entry in assay [18], in assay [3], in [14], in assay [19] and in [16] was “inactive” in each case. Moreover, the Potency in assay [2] is 4.82 µM (active).
Consider `C[C@H](NCc1ccc2c(c1)nc(NC(=O)c1ccc(-c3cn[nH]c3)s1)n2CCc1ccccc1)C(C)(C)C`, for which the Potency was 1.87 µM (active) in [1]; 1.18 µM (active) in [12]; 3.04 µM (active) in [2]; 1.18 µM (active) in assay [3]; 0.833 µM (active) in assay [4]; 2.43 µM (active) in [13]. In addition, the Potency was 2.96 µM (active) in [14]; 1.09 µM (active) in assay [5]; 2.96 µM (active) in [19]; 14.8 µM (active) in assay [16]; 2.35 µM (active) in assay [7]; 1.04 µM (active) in assay [8]. Further, the Potency in [9] is 0.928 µM (active); in [10] it was 0.928 µM (active); in assay [11] it was 2.93 µM (active); in [17], 1.65 µM (active).
Regarding `CC(O)(C#Cc1ccc2c(c1)N(c1nc(N)ncc1Cl)CC2)c1nccs1` (stereo not given), the Potency entry in assay [1], in [18], in assay [6], in assay [16] and in assay [7] was “inactive” throughout. The Potency is 16.6 µM (active) in assay [3], 24.3 µM (active) in assay [5], 18.7 µM (active) in assay [15] and 9.35 µM (active) in assay [19].
